Several values for one entry are separate records, joined by “and”; a condition that tells them apart may be missing. Equal entries are not always repeated. Out of some 2,300 compounds screened, about 1,200 (52%) were called active. Not shown: some 34% with an inconclusive outcome. Calls come from the whole dose curve; as a rule, active = well fitted inhibition curve with a large enough effect; inconclusive = small, poorly fitted or top-dose-only effect, or effect the other way; inactive = no such curve, though single readings can be large or run the other way. The set was probably picked from earlier hits. Some of the results follow.
% is set by controls: 0 for no effect and ±100 for the full control effect; potency is the fitted concentration of half-maximal effect.

The assay in a line: Confirmation screen for delayed death inhibitors of the malarial parasite plastid, 48 hour incubation. Note: nearly all actives have a fitted effect of over 65% in size. To be noted: P. falciparum-infected erythrocytes, luciferase growth; series mostly up to 28.7 µM; activity change, negative = inhibition: at the top concentration. From the text:
The goal of this screen is to discover new antimalarial compounds that act by inhibiting the development of the apicoplast in the malarial parasite Plasmodium falciparum. The biochemical processes that make this organelle essential for erythrocytic stage parasites are not well understood. However, antibiotics, such as azithromycin and tetracycline, which target the apicoplast translational machinery, have a potent antimalarial effect. […] We have developed a cell-based assay that measures parasite growth based on the expression of an integrated copy of a firefly luciferase reporter. To detect small molecules that cause this "delayed death phenotype, erythrocytes infected with the luciferase-expressing parasites were incubated with compounds for either one or two generations, corresponding to 48 and 96 hours, respectively. Compounds that inhibit parasite growth in the second generation, but not the first, should be enriched in antimalarials that target the apicoplast. Growth inhibition is detected by a decrease in luciferase activity. MLPCN Grant: R21 NS059500 Assay Provider: David Fidock and Eric Ekland, Columbia University Keywords: NIH Roadmap, MLPCN, MLI, MLSMR, qHTS, NCGC, qHTS, malaria, luciferase, viability
Four microliters of culture medium (RPMI 1640 with 0.5% w/v Albumax (GIBCO), 24 mM sodium bicarbonate and 10 ug/mL gentamycin) were dispensed by a Multi-drop Combi into white solid 1536-well plates (Grenier) and 23 nL compound was added by a pin tool. Four microliters of infected erythrocytes (2% hematocrit, 0.1% parasitemia final concentration) in culture medium were dispensed and the plates incubated for 48 hours at 37 C in 5% CO2. Two microliters of luciferase detection reagent was added and luminescence was detected by a ViewLux (PerkinElmer) reader.
With `CN(C)[C@@H]1C(=O)C(C(N)=O)=C(O)[C@@]2(O)C(=O)C3=C(O)c4c(O)cccc4[C@@](C)(O)C3[C@H](O)C12` (some centres not stated), the Potency is 5.01 µM (active).
Still for that read-out and setting: then `C=CCn1c(O)c(N=Nc2c(C)n(C)n(-c3ccccc3)c2=O)c(=O)[nH]c1=S`, with 11.2 µM (active); and `C=C1C(=O)O[C@@H]2C[C@@H](C)[C@@H]3C=CC(=O)[C@@]3(C)[C@@H](O)[C@H]12`, with 1.58 µM (active).
Regarding `C[C@H]1C[C@@H](C)C(=O)[C@@H]([C@H](O)CC2CC(=O)NC(=O)C2)C1`, the Potency is 0.0794 µM (active).
Turning to `COc1ccc(C(=O)N/N=C/C23CC[C@@H](O)CC2(O)CC[C@@H]2[C@@H]3CCC3(C)C(C4=CC(=O)OC4)CCC23O)cc1` (some centres not stated), the “activity change, negative = inhibition” value is -16% (inactive).
Take `CCn1c(=O)oc2cc(NC(=O)CCl)ccc21`: the Potency is 2.24 µM (active).
In the case of `Oc1ccc(-[n+]2c(-c3ccccc3)cc(-c3ccccc3)cc2-c2ccccc2)cc1`, the Potency is 0.708 µM (active).
As for `Clc1ccccc1CN1CCNCC1`, the “activity change, negative = inhibition” value was -9.24% (inactive).
The same measure, in the same setting: then `CCOP(=O)(OCC)C(O)c1ccc(OC)cc1OC` (configuration not stated), with -11.5% (inactive).
Consider `Cc1ccc(C(C)C)c(OCC(=O)N2CCN(Cc3nc4cc([N+](=O)[O-])ccc4n3C)CC2)c1`, for which the “activity change, negative = inhibition” value is -9.32% (inactive).
As to `C[n+]1c(-c2ccccc2)cc(-c2ccc(Cl)cc2)cc1-c1ccccc1`, the Potency was 2 µM (active).
The same measure, in the same setting: the figure for `COC(=O)C1=C(c2ccc(F)cc2OCc2ccccc2)C[C@@H]2CC[C@H]1N2C(=O)NCc1ccccc1Br` is 1.78 µM (active); for `Cc1cc2ccccn2c1C(C[N+](=O)[O-])c1c(F)cccc1Cl` (configuration not stated) it is 12.6 µM (active); for `O=C(/C=C/c1cccs1)c1cc(Cl)ccc1OC(=O)N1CCOCC1` it is 14.1 µM (active).
As to `CCN(CC)Cc1cc(Nc2ccnc3cc(Cl)ccc23)ccc1O`, the Potency was 79.4 nM (active) and 22.4 nM (active).
Take `O=[N+]([O-])c1ccc(NC2CCCC2)c2ccncc12`: the “activity change, negative = inhibition” value was -2.56% (inactive).
In the case of `COC(=O)C1=C(c2ccccc2OCc2ccccc2)C[C@@H]2CC[C@H]1N2C(=O)NCCOc1ccc(OC)cc1`, the Potency was 12.6 µM (active).
In the case of `O=C(CCl)Nc1nccs1`, the Potency was 5.01 µM (active).
With `C=C[C@H]1CN2CC[C@H]1C[C@@H]2[C@@H](O)c1ccnc2ccccc12`, the Potency is 0.251 µM (active).
On the same count and under the same terms, then `C[C@@H]1CC[C@H]2[C@@H](C)C(=O)O[C@@H]3O[C@@]4(C)CC[C@@H]1[C@]32OO4`, with 0.0794 µM (active); and `C[C@@H]1CC[C@H]2[C@@H](C)C(=O)O[C@@H]3OC4(C)CC[C@@H]1C32OO4` (some centres not stated), with 0.0447 µM (active).
With `CN1CCc2cc3c(c4c2C1Cc1ccccc1-4)OCO3` (configuration not stated), the Potency was 0.562 µM (active).
On the same count and under the same terms, the figure for `CCCNS(=O)(=O)c1ccc(OCC(=O)N2CCN(Cc3ccc4c(c3)OCO4)CC2)c(C)c1` is 12.6 µM (active).
Take `C[C@]12CCC3C(CCC4=CC(O)CC[C@@]43/C=N/O)C1(O)CCC2C1=CC(=O)OC1` (some centres not stated): the “activity change, negative = inhibition” value was -24% (inactive).
For `C[C@@H]1C[C@@H]2O[C@H]2/C=C\C=C\C(=O)Cc2c(Cl)c(O)cc(O)c2C(=O)O1`, the Potency is 7.08 µM (active).
Consider `CC[C@H]1CN2CCc3cc(OC)c(OC)cc3C2C[C@@H]1C[C@H]1NCCc2cc(OC)c(OC)cc21` (some centres not stated), for which the Potency was 0.0501 µM (active).
In the case of `COc1cc(C(=O)N/N=C/C23CC[C@@H](O)CC2(O)CC[C@@H]2[C@@H]3CCC3(C)C(C4=CC(=O)OC4)CCC23O)ccc1O` (some centres not stated), the “activity change, negative = inhibition” value was -13.3% (inactive).
For `CC(=O)N1CC(=O)Nc2ccc(Cl)cc2C1c1ccccc1` (configuration not stated), the “activity change, negative = inhibition” value was -10.3% (inactive).
On to `CC(C)CCOP(N)(=O)Oc1ccccc1` (configuration not stated), for which the Potency was 4.47 µM (active).
Still for that read-out and setting: then `CCC(C(=O)N1CCC2(CC1)OCCO2)n1c2ccccc2c2nc(=O)cc(C)n21` (configuration not stated), with 11.2 µM (active); and `COc1ccc(Cn2c(N)c(C(=O)NCc3ccco3)c3nc4ccccc4nc32)cc1`, with 3.98 µM (active).
For the molecule `C=C1C(=O)O[C@H]2C[C@@H](C)[C@@H]3C=CC(=O)[C@@]3(C)C[C@H]12`, the Potency was 2 µM (active).
With `CCN1CCN(Cc2nc3ccc([N+](=O)[O-])cc3c(=O)n2-c2ccccc2F)CC1`, the “activity change, negative = inhibition” value is 6.69% (inactive).
With `CN1C[C@H](C(=O)N[C@]2(C)O[C@@]3(O)[C@@H]4CCCN4C(=O)[C@H](Cc4ccccc4)N3C2=O)C[C@@H]2c3cccc4[nH]cc(c34)C[C@H]21`, the Potency is 2.82 µM (active).
In the case of `C[n+]1c2cc(N)ccc2cc2ccc(N)cc21`, the Potency is 1 µM (active).
Same read-out and setting: the figure for `COc1ccc(-c2cc(-c3ccccc3)[n+](C)c(-c3ccccc3)c2)cc1` is 3.16 µM (active).
The same measure, in the same setting: the figure for `O=[N+]([O-])c1cccc2c([As](=O)(O)O)cccc12` is 3.55 µM (active); for `CN1C2CCC1/C(=C/c1ccccn1)C(=O)/C2=C\c1ccccn1` it is 0.251 µM (active).
For `CCOC(=O)COc1ccc2c(c1)c(C(C)=O)c(C)n2Cc1ccccc1`, the “activity change, negative = inhibition” value is -25.7% (inactive).
As for `Cc1ccc(N2C(=O)NC(=O)/C(=C\C=C\c3ccco3)C2=O)cc1`, the “activity change, negative = inhibition” value was -20.3% (inactive).
Regarding `Cn1c(O)c(C=NC2C(=O)C3(C)CCC2C3(C)C)c(=O)n(C)c1=O` (configuration not stated), the “activity change, negative = inhibition” value is -0.717% (inactive).
Consider `O=C1/C(=C/c2ccccc2)C[C@@]2(O)[C@H]3Cc4ccc(O)c5c4[C@@]2(CCN3CC2CC2)C1O5` (some centres not stated), for which the Potency is 5.01 µM (active).
For the molecule `Cn1c(=O)oc2cc(NC(=O)CCl)ccc21`, the Potency is 0.794 µM (active).
On to `C[C@@H]1C[C@@H]([C@H](O)CC2CC(=O)NC(=O)C2)C(=O)[C@@H](C)C1`, for which the Potency was 0.891 µM (active).
On to `C=C1C(=O)O[C@@H]2C[C@@H](C)[C@@H]3C=CC(=O)[C@@]3(C)[C@@H](OC(=O)CC(=O)O[C@H]3[C@@H]4C(=C)C(=O)O[C@@H]4C[C@@H](C)[C@@H]4C=CC(=O)[C@]43C)[C@H]12`, for which the Potency was 0.398 µM (active).
Regarding `CC[n+]1c(-c2ccccc2)c2cc(N)ccc2c2ccc(N)cc21`, the Potency was 1 µM (active).
For the molecule `Cn1cc([N+](=O)[O-])c(C(=O)Nc2ccc3c(C(F)(F)F)cc(=O)oc3c2)n1`, the “activity change, negative = inhibition” value is 15.8% (inactive).
As to `C=C1C(O)[C@@H]2O[C@]3(CC[C@H](/C=C/C(C)[C@@H]4CC(C)=CC5(O[C@H](C[C@@](C)(O)C(=O)O)CCC5O)O4)O3)CC[C@H]2O[C@@H]1C(O)CC(C)[C@H]1OC2(CCCCO2)CCC1C` (some centres not stated), the Potency was 0.0891 µM (active).
In the case of `CC(C)c1ccc(N2C(=O)NC(=O)/C(=C\C=C\c3ccco3)C2=O)cc1`, the “activity change, negative = inhibition” value was -10.9% (inactive).
Take `Fc1ccc(C[n+]2c(-c3ccccc3)cc(-c3ccccc3)cc2-c2ccccc2)cc1`: the Potency was 2.82 µM (active).
Take `CC(C)c1oc(=O)cc2c1[C@@H](O)[C@H]1OC(=O)[C@@]3(C)CC[C@@H](O)[C@@]2(C)C13` (some centres not stated): the Potency is 8.91 µM (active).
In the case of `CC[C@H]1CN2CCc3cc(OC)c(OC)cc3[C@@H]2C[C@@H]1C[C@H]1NCCc2cc(OC)c(OC)cc21`, the Potency was 0.316 µM (active).
`COC(=O)c1nc(-c2ccc3c(n2)C(=O)C(N)=C(OC)C3=O)c(N)c(-c2ccc(OC)c(OC)c2O)c1C`: the Potency was 0.562 µM (active).
For the molecule `CCCCCCn1c(=O)c(C(=O)Nc2ncccc2O)c(O)c2ccccc21`, the “activity change, negative = inhibition” value was -9.27% (inactive).
Regarding `CCOc1cc2c(cc1OCC)-n1cccc1C(c1ccccc1F)NC2` (configuration not stated), the Potency is 10 µM (active).
Still for that read-out and setting: then `CC[C@H]1CN2CCc3cc(OC)c(OC)cc3[C@H]2C[C@@H]1C[C@@H]1NCCc2cc(OC)c(OC)cc21`, with 0.562 µM (active).
As to `O=C1NC(=O)N(c2ccccc2)C(=O)/C1=C/C=C/c1ccco1`, the “activity change, negative = inhibition” value is -14.3% (inactive).
For `CCCCN=C[C@]12CCC(O)CC1(O)CCC1[C@@H]2CC[C@]2(C)[C@H](C3C=CC(=O)O3)CCC12O` (some centres not stated), the “activity change, negative = inhibition” value was -20.3% (inactive).
Regarding `C[C@@H]1O[C@@H](O[C@H]2C[C@@H](O)[C@]3(CO)[C@@H]4C(CC[C@]3(O)C2)[C@@]2(O)CC[C@H](C3COC(=O)C3)[C@@]2(C)C[C@H]4O)[C@H](O)[C@H](O)[C@H]1O` (some centres not stated), the “activity change, negative = inhibition” value was -14.7% (inactive).
Still for that read-out and setting: the figure for `O=c1oc2ccccc2c(O)c1[C@H]1c2ccc(O)cc2Oc2c1c(=O)oc1ccccc21` is -10% (inactive).
As for `CN(C)c1ccc(C(=O)N/N=C/C23CC[C@@H](O)CC2(O)CC[C@@H]2[C@@H]3CCC3(C)C(C4=CC(=O)OC4)CCC23O)cc1` (some centres not stated), the Potency is 12.6 µM (active).
With `O=C(NC1CC2CCCC(C1)N2)c1ccccc1` (configuration not stated), the Potency was 10 µM (active).

(Values after PubChem BioAssay AID504850 (National Center for Advancing Translational Sciences (NCATS), 2011).)
